Inconclusive results are not listed. Where a call stands in place of a potency, no number is given. Calls of active or inactive are those of the source. The call rests on the fitted dose curve; in most records, active means well fitted cell-killing curve with a large enough effect; inconclusive means small, poorly fitted or top-dose-only effect; inactive means flat fitted curve, though single readings scatter.
Potency means the concentration at half of the fitted maximal effect.

The assay is described as follows: Cell Viability - H-4-II-E (AID 543). Further: nearly all actives have a fitted effect of over 35% in size. The settings on record: H-4-II-E rat hepatoma viability; series mostly up to 92.2 µM. The text has this: NIH Chemical Genomics Center [NCGC]
NIH Molecular Libraries Screening Centers Network [MLSCN]
National Institutes of Environmental Health Sciences [NIEHS]
National Toxicology Program [NTP]
We have developed a 1536-well cell-based assay for quantitative high throughput screening (qHTS) against a number of cell lines to determine in vitro cytotoxicity of small molecules. This particular assay uses the H-4-II-E cell line which is derived from rat hepatoma.
NCGC Assay Protocol Summary:
The CellTiter-Glo luminescent cell viability assay (Promega) is a homogeneous method to measure the number of viable cells in culture. The end point readout of this assay is based on quantitation of intracellular ATP, an indicator of metabolic activity, using the luciferase reaction. Luciferase catalyzes the oxidation of beetle Luciferin to oxyluciferin and light in the presence of ATP. The luminescent signal is proportional to amount of ATP present.
Using the CellTiter-Glo luminescent cell viability assay, the amount of cellular ATP was measured in the H-4-II-E cell line with complete culture medium following compound treatment for 40 hours. The assay was performed in opaque white Kalypsys 1536-well plates. In the screen, tamoxifen and doxorubicin were used as positive controls. Library compounds were measured for their ability to cause acute toxicity in the cell line, as reflected by a decrease in intracellular ATP levels, in a concentration-dependent manner. […] AC50 values were determined from concentration-response data modeled with the standard Hill equation.
qHTS protocol fo CellTiter Glo H-4-II-E cellular assay
[Step] [Parameter] [Value] [Description]
1. Reagent; 5 uL; 1500 H-4-II-E cells/well
2. Time; 5 hr; 37 °C incubation
4. Controls; 23 nL; Tamoxifen 0.34 uM to 100 uM & Doxorubicin 0.02 nM to 100 uM
5. Time; 40 hr; 37 °C incubation
6. Reagent; 5 uL; CellTiter Glo reagent
7. Time; 20 min; Room Temperature
8. Detection; Luminescence; Viewlux plate reader
Keywords: cell viability, cytotoxicity, H-4-II-E cell line, luminescence, NTPHTS, NTPHTS_NCGC, NIEHS, EPA, DSSTox, MLSMR, MLSCN, NIH Roadmap, qHTS, NCGC
With `COc1cc2c(c(OC)c1OC)-c1ccc(OC)c(=O)cc1[C@@H](NC(C)=O)CC2`, the Potency was 126 nM (active). To `NCCS(=O)(=O)O` belongs “inactive”. Turning to `CC(C)C(=O)Nc1ccc([N+](=O)[O-])c(C(F)(F)F)c1`, the Potency was 39800 nM (active). Next, `Cn1c(=O)c2c(ncn2C)n(C)c1=O`: “inactive”; `Cc1cn([C@H]2C[C@H](N=[N+]=[N-])[C@@H](CO)O2)c(=O)[nH]c1=O`: “inactive”; `O=c1[nH]cc(F)c(=O)[nH]1`: 631 nM (active).

As to `CC(C)NCC(O)c1ccc(O)c(O)c1` (stereo not given), the Potency result is “inactive”. To `NS(=O)(=O)c1cc2c(cc1Cl)NCNS2(=O)=O` belongs “inactive”; to `N[C@@H](Cc1c[nH]c2ccc(O)cc12)C(=O)O`, “inactive”. To `CCC1(c2ccccc2)C(=O)NCNC1=O` belongs “inactive”; to `Cn1c(=O)c2[nH]cnc2n(C)c1=O`, “inactive”; to `Nc1ccn([C@H]2CC[C@@H](CO)O2)c(=O)n1`, “inactive”. Next, `COc1ccc2[nH]cc(CCNC(C)=O)c2c1`: “inactive”; `Cc1cn([C@H]2C=C[C@@H](CO)O2)c(=O)[nH]c1=O`: “inactive”.

As for `COc1ccc2c(c1)c(CC(=O)O)c(C)n2C(=O)c1ccc(Cl)cc1`, the Potency entry was “inactive”.

For the origin of these results see PubChem BioAssay (NCATS).
